Laboratory results published in ChEMBL document CHEMBL1857833, “Screening and optimization of specific chemical series against human African Trypanosomiasis (HAT)”.
In all, about 4,400 compounds went through this assay and about 390 (8.9%) showed an effect of 50% or more. The sample as a whole holds a higher share of strong results than the screen did.

The compounds below were run on Trypanosoma brucei (assay: DNDI: Inhibition of Human African Trypanosomiasis, SBRI 427, in vitro at 2 ug.mL-1).
Type: functional

SMILES	% inhibition
CC1CC(N/C(=N\O)c2cccnc2Oc2ccc(F)c(Cl)c2)CC(C)(C)C1 (stereo unspecified)	100%
COc1cc(CNCc2coc(-c3ccc(C(F)(F)F)cc3)n2)cc(OC)c1	-1%
O/N=C(\NCc1cccnc1)c1ccc(Oc2ccc3oc4ccccc4c3c2)nc1	84%
CC(C)c1ccc(Oc2ccc(/C(N)=N/O)cn2)cc1	23%
Cc1ccc(/C(=N/O)NC2CCCCC2)c(OCc2cccc(F)c2)n1	-9%
CCOc1ccccc1-c1nc(CN2CC[C@@H]3CCCC[C@@H]3C2)co1	16%
O/N=C(\NCCN1CCOCC1)c1ccc(Oc2ccc(Cl)cc2)nc1	-2%
CCC(C)(C)N/C(=N\O)c1ccc(Oc2cc(C)cc(C)c2)nc1	95%
Cc1ccccc1-c1nc(CN2CCC(N3CCCCC3)CC2)co1	14%
COc1cccc(-c2nc(CNCc3ccc(C(C)(C)C)cc3)co2)c1	5%
CCN(Cc1coc(-c2ccc(F)cc2)n1)c1ccc2c(c1)OCO2	-2%
O/N=C(\NCC1CC1)c1ccc(Oc2cccc3c2CCCC3)nc1	77%
CC(C)COc1ncccc1/C(=N/O)N1CCN(c2ccc(F)cc2)CC1	0%
Cc1ccc(/C(=N/O)N2CCC(N(C)C)C2)c(Oc2ccc3ccccc3c2)n1 (stereo unspecified)	20%
Cc1ccc(Oc2ccc(/C(=N/O)Nc3ccccc3)cn2)c(C)c1	22%
Cc1cccc(-c2nc(Cn3cc(C=O)nc3C)co2)c1	1%
O/N=C(/c1ccc(Oc2cccc3cccnc23)nc1)n1ccnc1	-3%
C=CCN(CC=C)Cc1coc(-c2ccc(OC)cc2)n1	1%
Cc1cc(C)cc(Oc2nc(C)ccc2/C(=N/O)NC2CC(C)CC(C)(C)C2)c1 (stereo unspecified)	-4%
O/N=C(\NCc1ccccc1F)c1cccnc1Oc1ccc(F)cc1	51%
COCCN/C(=N\O)c1ccnc(Oc2ccc(SC)cc2)c1	-13%
COC(=O)C1CCN(/C(=N\O)c2ccnc(Oc3ccc(F)c(Cl)c3)c2)CC1	-5%

SMILES	% inhibition
O/N=C(/c1ccnc(Oc2cccc3c2CCCC3)c1)N1CCN(c2ccccc2)CC1	22%
Cc1ccc(-c2nc(Cn3ccnc3C(C)C)co2)cc1	39%
N/C(=N\O)c1ccc(Oc2cc(Cl)ccc2Cl)nc1	10%
CCOc1ccc(-c2nc(CNC3CCN(Cc4ccccc4)C3)co2)cc1 (stereo unspecified)	6%
c1ccc2c(-c3nc(CNCCCn4ccnc4)co3)cccc2c1	54%
Cc1ccc(/C(=N/O)NCc2ccccc2)c(Oc2ccc(F)c(F)c2)n1	23%
CCC(C)(C)N/C(=N\O)c1ccc(Oc2cccc(C)c2)nc1	67%
CC(C)(C)CN/C(=N\O)c1ccnc(Oc2cccc(F)c2)c1	76%
CCOc1ccccc1CN/C(=N\O)c1cccnc1OCc1cccc(F)c1	72%
COc1cccc(Oc2ccc(/C(=N/O)NC3CCCCC3)cn2)c1	98%
Cc1ccccc1-c1nc(CNC(C)C2CCCCC2)co1 (stereo unspecified)	23%
Cc1cc(Oc2ccc(/C(=N/O)N3CC(C)CC(C)C3)cn2)cc(C(C)C)c1 (stereo unspecified)	4%
Cc1ccc(/C(=N/O)NC(C)C)c(Oc2cccc(C(C)C)c2)n1	7%
Fc1ccc(-c2nc(CN3CCN(c4ccc(F)cc4)CC3)co2)cc1	52%
Cc1cccc(Oc2ncccc2/C(=N/O)N2CCOCC2)c1C	10%
O=C(C1CCCO1)N1CCN(Cc2coc(-c3ccc(C(F)(F)F)cc3)n2)CC1 (stereo unspecified)	4%
CCOc1ccc(Oc2cc(/C(=N/O)NC3CCC(C)CC3)ccn2)cc1 (stereo unspecified)	25%
CC(NCc1coc(-c2ccc(Cl)cc2Cl)n1)C(C)(C)C (stereo unspecified)	55%
COc1ccc(N2CCN(Cc3coc(-c4ccccc4Cl)n3)CC2)cc1	-8%
O/N=C(\NCCN1CCCC1)c1cccnc1Oc1ccccc1F	30%
CC(NCc1coc(-c2ccc(O)cc2)n1)C1CCCCC1 (stereo unspecified)	0%
CN(CCCNCc1coc(-c2cccc(F)c2)n1)c1ccccc1	5%

SMILES	% inhibition
CN(Cc1cccnc1)Cc1coc(-c2ccc(Cl)cc2Cl)n1	36%
COCCN(/C(=N\O)c1ccc(C)nc1OCc1ccccc1F)C(C)C	18%
Cc1ccc(/C(=N/O)NC2CC(C)CC(C)(C)C2)c(OCC(C)C)n1 (stereo unspecified)	97%
CCOc1cccc(-c2nc(CNCCN3CCCC3)co2)c1	-12%
CCCC(CCC)NCc1coc(-c2ccc(O)cc2)n1	14%
Fc1cccc(-c2nc(CNc3cc[nH]n3)co2)c1	45%
N/C(=N\O)c1ccc(Oc2cccc3ccccc23)nc1	36%
CC1C=CC(C)N1Cc1coc(-c2ccccc2Cl)n1 (stereo unspecified)	0%
FC(F)(F)c1ccc(CNCc2coc(-c3cccs3)n2)cc1	-6%
COc1ccc(-c2nc(CNCc3cccc(OC)c3)co2)cc1	-15%
CCN(CC)CCNCc1coc(-c2cccc(C)c2)n1	26%
O/N=C(\NCc1cc(F)cc(F)c1)c1cccnc1Oc1ccc(Cl)cc1	59%
Cc1ccc(N(C)Cc2coc(-c3ccccc3Cl)n2)cc1	-9%
CCOc1ccccc1-c1nc(CN2CCN(c3cccc(C)c3)C(C)C2)co1 (stereo unspecified)	-6%
Cc1cccc(-c2nc(CNCc3ccncc3)co2)c1	-16%
COCC(C)N/C(=N\O)c1ccc(C)nc1Oc1ccc(SC)c(C)c1 (stereo unspecified)	-10%
CCC(CC)N/C(=N\O)c1ccc(C)nc1Oc1cccc(C(C)C)c1	6%
COCC(C)N/C(=N\O)c1cccnc1OCc1ccccc1F (stereo unspecified)	-13%
O/N=C(\NCc1c(F)cccc1F)c1ccnc(Oc2ccc(Cl)cc2)c1	12%
Cc1ccc(Oc2ccc(/C(=N/O)NCc3cccs3)cn2)c(C)c1	21%
CN(Cc1cccnc1)/C(=N\O)c1ccc(Oc2ccc3ccccc3c2)nc1	9%
O/N=C(/c1cccnc1OCc1ccccc1F)N1CCCc2ccccc21	-20%

SMILES	% inhibition
O/N=C(/c1cccnc1Oc1cccc(C(F)(F)F)c1)N1CCN(C2CCCC2)CC1	85%
COc1ccc(Oc2cc(/C(=N/O)NCc3ccncc3)ccn2)cc1	9%
CC1CCCCN1CCCNCc1coc(-c2ccccc2Br)n1 (stereo unspecified)	20%
Cc1cccc(N2CCN(Cc3coc(-c4ccccc4F)n3)CC2)c1C	-33%
CCOc1ccccc1-c1nc(CN(CCC#N)C2CCCCC2)co1	-4%
COC(=O)C1CCN(/C(=N\O)c2cccnc2Oc2ccccc2SC)CC1	18%
O/N=C(\NCc1cccnc1)c1ccnc(Oc2cc(Cl)ccc2Cl)c1	17%
COc1cc(C)ccc1Oc1nc(C)ccc1/C(=N/O)NCCSC	-7%
Cc1ccccc1-c1nc(CNC2CCN(Cc3ccccc3)C2)co1 (stereo unspecified)	30%
O/N=C(\NCc1ccccc1)c1cccnc1OCc1ccccc1F	37%
COc1ccc(Oc2ncccc2/C(=N/O)NCC2CCCCC2)cc1	93%
Cc1ccc(/C(=N/O)Nc2ccc(C(C)C)cc2)c(Oc2cc(Cl)ccc2Cl)n1	14%
Brc1ccccc1-c1nc(CNC23C[C@H]4C[C@@H](C2)C[C@@H](C3)C4)co1	48%
CCOc1ccc(-c2nc(CNC3CC(C)CC(C)(C)C3)co2)cc1 (stereo unspecified)	99%
CSc1ccc(Oc2cc(/C(=N/O)NC3CCc4ccccc43)ccn2)cc1 (stereo unspecified)	9%
Cc1ccc(N2CCN(Cc3coc(-c4ccc(OC(F)(F)F)cc4)n3)CC2)cc1C	23%
CC(NCc1coc(-c2ccccc2Cl)n1)c1ccccc1 (stereo unspecified)	9%
CCOc1ccccc1CN/C(=N\O)c1ccc(C)nc1Oc1ccc(C)cc1	67%
O/N=C(/c1ccnc(Oc2ccc(F)c(Cl)c2)c1)N1CC=CCC1	17%
C[C@H]1C(NCc2coc(-c3ccc(O)cc3)n2)C[C@@H]2C[C@H]1C2(C)C (stereo partly specified)	101%
COc1cc(C)ccc1Oc1ncccc1/C(=N/O)N(C)C1CCN(C)CC1	-9%
Cc1ccccc1CN/C(=N\O)c1cccnc1Oc1cc(Cl)ccc1Cl	99%

SMILES	% inhibition
COc1ccc(Oc2nc(C)ccc2/C(N)=N/O)cc1	9%
CCC(CC)N/C(=N\O)c1ccc(Oc2cc(C)cc(C(C)C)c2)nc1	-7%
Cc1cc(C)cc(Oc2ccc(/C(=N/O)N3CCCCC3)cn2)c1	6%
CCCN(CC1CC1)/C(=N\O)c1cccnc1Oc1ccccc1SC	30%
Cc1cc(Oc2ccc(/C(=N/O)NCc3ccncc3)cn2)cc(C(C)C)c1	3%
O/N=C(\NCc1ccccc1)c1ccc(Oc2c(F)c(F)cc(F)c2F)nc1	30%
CN(CCc1ccccc1)Cc1coc(-c2ccc(Cl)cc2Cl)n1	11%
Cc1cc(C)cc(Oc2ccc(/C(=N/O)N3CCN(C4CCCC4)CC3)cn2)c1	0%
Cc1ccc2cccc(Oc3cc(/C(=N/O)NC4CCC(C)CC4)ccn3)c2n1 (stereo unspecified)	94%
Cc1ccc(/C(=N/O)NCC2CCCCC2)c(Oc2ccc(Cl)cc2)n1	-11%
Cc1ccc(Oc2nc(C)ccc2/C(=N/O)N2CCC3CCCCC3C2)c(C)c1 (stereo unspecified)	10%
CCCCN(C)Cc1coc(-c2ccccc2)n1	6%
CC1CCCCN1Cc1coc(-c2cccc3ccccc23)n1 (stereo unspecified)	3%
O/N=C(\NC1CCCC1)c1ccc(Oc2cc(Cl)ccc2Cl)nc1	99%
CC(C)CN/C(=N\O)c1ccnc(Oc2ccc(Cl)cc2)c1	25%
CN(C)CCNCc1coc(-c2cccc3ccccc23)n1	22%
Cc1cc(C)cc(CN/C(=N\O)c2ccnc(Oc3cccc4ccc(C)nc34)c2)c1	18%
COc1ccc(CNCc2coc(-c3ccc(F)cc3)n2)cc1	-33%
